High-throughput results deposited in PubChem by National Center for Advancing Translational Sciences (NCATS).
JMJD2A Tudor: qHTS Assay for Inhibitors of JMJD2A-Tudor Domain; AlphaScreen JMJD2A-Tudor / H3K4me3 peptide binding; Potency, µM (doses to about 114 µM), for inactives: top-dose activity change, negative = inhibition, most hits filed as inhibitors; AID 504339, 2011; Lysine-specific demethylase 4A (Homo sapiens), O75164; actives 4.4% (n = 390,000); also: % is scaled to controls: 0 for no effect and ±100 for the full control effect; nearly all actives have a fitted effect of over 50% in size
HP1b binding inh: HTS for Inhibitors of HP1-beta Chromodomain Interactions with Methylated Histone Tails | actives 0.56% (n = 390,000) | Potency, µM (highest dose often 114 µM), inactives show at the top dose activity change, negative = inhibition, actives largely listed as inhibitors | AlphaScreen HP1-beta / biotin-H3K9me3 peptide binding | Chromobox protein homolog 1 (Homo sapiens), P83916; also: nearly all actives have a fitted effect of over 70% in size
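HP1-beta protein (50 nM final) preincubated 30 min at room temperature with biotinylated H3(1-18)K9me3 peptide (50 nM) in PBS pH 7.4, 0.01% Tween-20, then compound added for 30 min. AlphaScreen streptavidin donor/nickel chelate acceptor beads (10 ug/mL final), 30 min dark, luminescence read.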
G9a inh: qHTS Assay for Inhibitors of Histone Lysine Methyltransferase G9a; Potency, µM (series often up to 102 µM), without a hit: at the highest dose activity, negative = inhibition, usual class: inhibitors; actives 8.8% (n = 350,000); AID 504332, 2011; G9a H3K9 monomethylation, AlphaScreen, 2 h; also: % is scaled to controls: 0 for no effect and ±100 for the full control effect; nearly all actives have a fitted effect of over 75% in size
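Using a bead-based AlphaScreen, monomethylated H3K9 product from 2 h room-temperature reactions (G9a 20 nM, peptide 500 nM, SAM 20 uM) was detected with 0.5 ug/mL rabbit anti-H3K9me1 antibody.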
BAZ2B block: qHTS Assay for Inhibitors of BAZ2B | AlphaScreen BAZ2B-H3K14Ac peptide displacement | Potency, µM (series often up to 114 µM), for inactives: at the highest dose activity change, negative = inhibition, hits mostly inhibitors | actives 4.4% (n = 360,000) | AID 504333, 2011; also: % is scaled to controls: 0 for no effect and ±100 for the full control effect; nearly all actives have a fitted effect of over 60% in size
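Inhibition is scored as reduced AlphaScreen emission. The BAZ2B/b-H3(5-23)K14Ac complex (50 nM each) in PBS pH 7.4, 0.01% Tween-20 meets compound (up to 110 uM) for 30 min at RT before bead addition.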
Sfp inh: qHTS Assay for Inhibitors of Bacillus subtilis Sfp phosphopantetheinyl transferase (PPTase); actives 3.5% (n = 310,000); Biochemical Sfp PPTase activity, qHTS; 4'-phosphopantetheinyl transferase ffp (Bacillus subtilis), Q9F4F7; Potency, µM, without a hit: largest response in the series, negative = inhibition, actives largely listed as inhibitors;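 also: the enzyme is Sfp with the accession as filed and its product quenches rhodamine fluorescence; 0% = enzyme reaction without inhibitor and -100% = no enzyme wells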
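Fluorescence-quenching assay with 15 nM Sfp, 5 uM rhodamine-CoA and 12.5 uM BHQ-2-labelled ybbR peptide in pH 7.6 Hepes/MgCl2 buffer. Enzyme was pre-incubated with compound for 15 min at room temperature. Rate was taken from the 30-min fluorescence change (525/598 nm).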
PLK1 PBD inh: qHTS for Inhibitors of PLK1-PDB (polo-like kinase 1 - polo-box domain): Primary Screen; Potency, µM, without a hit: max response, negative = inhibition, most hits filed as inhibitors; actives 2.8% (n = 360,000); Plk1 PBD binding of FITC phosphopeptide, fluorescence polarization; AID 720504, 2013; also: series mostly up to about 57 µM; % is scaled to controls: 0 for no effect and ±100 for the full control effect; nearly all actives have a fitted effect of over 65% in size
* = called active by the depositor; u = inconclusive; x = no result given; [ ] = remark or other dose. An excerpt weighted towards active compounds, which were near 12% of everything screened. Calls follow the shape of the dose curve; as a rule, active = well fitted curve in the direction sought with a large enough effect; inconclusive = small, poorly fitted or top-dose-only effect, or another doubt; inactive = no such curve, though single readings can be large; an effect the other way counts as inactive or inconclusive. Potency is read from the fitted curve at half-maximal effect.

SMILES	JMJD2A Tudor	HP1b binding inh	G9a inh	BAZ2B block	Sfp inh	PLK1 PBD inh
COc1cc(OC)c2c(-c3ccccc3)cc(=O)oc2c1C(CCN1CCCC1)c1ccc2c(c1)OCO2 (stereo not given)	u	-9%	-47%[59 µM]	-38%	u	-21%
Cc1nc2ccc(S(=O)(=O)N(C)CC(=O)Nc3cccc(C(F)(F)F)c3)cc2s1	-4%	32%	-3%[59 µM]	1%	x	x
O=C(Nc1ccccc1)c1ccc(COc2ccccc2)cc1	-25%	-10%	x	-5%	8%	30µM*
CCOC(=O)C1CCN(C/C=C/c2ccccc2)CC1	79µM*	-37%	45µM*	u	-4%	-4%
COC(=O)c1c(NC(=O)CN2CCC3(O)CCCCC3C2c2ccc(OC)cc2OC)sc(C)c1C (stereo not given)	u	u	28µM*	-20%	20µM*	21µM*
O=C(CS(=O)(=O)c1cccc2nsnc12)N1CCN(c2cccc(C(F)(F)F)c2)CC1	-29%	22%[57 µM]	9%[59 µM]	u	x	x
COc1ccc(CNC2CCSc3ccccc32)cc1OC (stereo not given)	8.9µM*	u	10µM*	50µM*	-9%	3%
O=C(NNC(=S)NC(=O)c1ccccc1Cl)c1cccc([N+](=O)[O-])c1	-15%	-1%	35µM*	3%	17%	-13%
Cc1ccc(S(=O)(=O)c2nnn3c2nc(N2CCOCC2)c2sccc23)cc1C	-30%	57%	0%[59 µM]	-3%	x	x
Cc1nc(SCC(=O)Nc2nnc(C(C)C)s2)n[nH]1	-21%	-4%	5%	2%	9%	-6%
CC(=O)Nc1c(O)c2ccccc2[nH]c1=O	11%	47%	50µM*	2%	18µM*	-8%
COc1ccc(NC(=O)C2CCCN(S(=O)(=O)c3cccnc3)C2)cc1OC (stereo not given)	-15%	22%	-117%[12.7 µM]	-9%	3%	0%
COc1cc2c(cc1NC(=S)Nc1cccc3ccccc13)oc1ccccc12	u	u	u	79µM*	u	-14%
COc1ccc(N2CCCC2)c(NC(=O)c2ccc(Br)o2)c1	50µM*	u	8.9µM*	u	-11%	-3%
O=C(Nc1ccc(-c2nc3ncccc3o2)cc1)c1ccco1	35µM*	-13%	-36%[12.7 µM]	-4%	19%	11µM*
CCCc1nn2c(C)c(-c3ccccc3)nc2s1	-14%	130%	-8%[59 µM]	-1%	x	x
Cc1cccc(C)c1NC(=O)C1c2cccc[n+]2CC(=O)N1Cc1cccs1 (stereo not given)	-6%	29%	50µM*	x	13%	-1%
CCN(CC(=O)Nc1c(F)cccc1F)C(=O)c1cc(C)nc2ccccc12	-7%	16%	1%	9%	x	2%
CN(C)c1ccc(CNc2ncnc3sccc23)cc1	-35%	3%	13µM*	-36%	-6%	-16%
Cc1ccc(/C=N/n2nnnc2N)o1	-8%	3%	-5%	5%	12%	0%
COc1ccc2sc(-c3ccc(N(C)C)cc3)c(C#Cc3cncn3C)c2c1	22µM*	-27%	x	x	x	-3%
Cc1n[nH]c(=S)n1/N=C/c1ccc(-c2ccccc2[N+](=O)[O-])o1	40µM*	3%	u	-32%	8.9µM*	-16%
COC(=O)c1c(NC(=O)CCl)sc(C(=O)N2CCOCC2)c1C	-11%	21%	20%	1%	13%	-5%
COc1cc(S(=O)(=O)NCc2ccccc2)ccc1-n1cnnn1	4%	34%	19%	2%	17%	5%
COc1ccc(NC(=O)CSc2nnc(Cc3ccccc3)o2)c(OC)c1	-10%	20%	-7%[59 µM]	3%	6%	-18%
SMILES	JMJD2A Tudor	HP1b binding inh	G9a inh	BAZ2B block	Sfp inh	PLK1 PBD inh
O=C(CSc1nnc(CNC(=O)c2ccccc2F)o1)NCc1ccccc1	-9%	26%	15%[59 µM]	-24%	10%	-8%
CCCCCCCCCCCCCCOc1ccc(C(=O)O)o1	x	x	x	x	2%	x
COc1cc2c(cc1OC)CN(C(=O)c1cc(S(=O)(=O)N3CCOCC3)ccc1Cl)CC2	u	20%	50µM*	-14%	-10%	-12%
CC(=O)N1CCN(S(=O)(=O)c2cccc(C(=O)Nc3ccc4c(c3)CCC4)c2)CC1	-20%	28%	28µM*	18%	5%	-7%
CCn1c(C)c(C)c2cc(C(=O)NCCCN3CCN(C)CC3)ccc21	-28%	-6%	u	u	4%	0%
O=C1CN(C(=O)COC(=O)/C=C/c2ccc(OC(F)F)cc2)c2ccccc2N1	-4%[57.1 µM]	10%	-8%[59 µM]	-11%	-6%	-8%
COc1cccc(/C=N/Nc2ccc([N+](=O)[O-])cn2)c1O	u	414%	95%	40µM*	10%	6%
CCCCCc1cc(=O)oc2c(C(CCN3CCCCC3)c3ccc4c(c3)OCO4)c(OC)cc(OC)c12 (stereo not given)	45µM*	-24%	-5%[12.7 µM]	u	56µM*	-15%
CN(CC(=O)Nc1ccc(F)c(F)c1F)C(=O)CCCc1nc2ccccc2c(=O)[nH]1	-9%	40%	24%[12.7 µM]	13%	x	-5%
Cc1ccc(/C=N/N2CCN(c3ccncc3S(=O)(=O)N3CCCCC3)CC2)cc1	u	19%	19%[2.33 µM]	-4%	-27%	-4%
S=C1NCCNC(=S)NCCOCCOCCOCCN1	1%	40%	25µM*	14%	18%	0%
CN1C(=O)/C(=C/C=C2\SCCN2C)SC1=S	x	x	8.9µM*	-10%	-24%	x
COc1ccc(Cl)cc1N(CC(=O)NCCSc1ccccn1)S(=O)(=O)c1ccccc1	-11%	-17%	19%	-2%	14%	0%
COc1ccc(CN2CCNC(=O)C2CC(=O)NCC2CCOCC2)c(F)c1 (stereo not given)	-6%	13%	79µM*	-3%	3%	-10%
O=C1/C(=C2\C(=O)N(Cc3ccc(F)cc3)c3ccccc32)SC(=S)N1CCS(=O)(=O)O	10µM*	u	u	14µM*	-11%	21µM*
O=C(CCc1nc2sc3c(c2c(=O)[nH]1)CCCC3)N1CCN(c2ccccc2)CC1	-31%	-9%	2%[0.501 µM]	56µM*	x	-18%
